Assay results reported in PubChem BioAssay (NCATS).
Records with an inconclusive call do not appear. Calls of active or inactive are those of the source. Calls follow the shape of the dose curve; as a rule, active = well fitted inhibition curve with a large enough effect; inconclusive = small, poorly fitted or top-dose-only effect; inactive = flat fitted curve, though single readings scatter.

System: KB-3-1
Experiment: Cytotoxic Profiling of Annotated Libraries Using Quantitative High-Throughput Screening (AID 1296008); also: nearly all actives have a fitted effect of over 60% in size
Settings: Five cell lines viability, CellTiter-Glo ATP luminescence, 48-72 h; max response: hits give low values
Method in brief: (§1)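 Cytotoxicity was measured as CellTiter-Glo ATP luminescence, read after 10 min at room temperature. Compound treatment of the cells lasted 48 or 72 hr at 37 degrees Celsius in a qHTS format.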
% is scaled to controls: 0 for no effect and ±100 for the full control effect.

SMILES	outcome	max response
C=C1[C@H](OC(C)=O)[C@H]2[C@@H](OC(=O)c3ccccc3)[C@@H](C)C[C@]2(O)[C@@H](OC(C)=O)[C@H](C)/C=C/C(C)(C)C(=O)[C@H](OC(C)=O)[C@H]1OC(C)=O	inactive	–
CC1(C)CCC[C@@]2(C)[C@H]1[C@H](O)C=C(CO)[C@]2(O)CO	–	6.19% (inactive)
NC(=O)[C@@H]1CC[C@H](c2ccc(OCc3ccccc3F)cc2)N1	–	-8.37% (inactive)
CC1=C(CC/C(C)=C/C(=O)O)[C@@]2(C)CCCC(C)(C)C2CC1=O (stereo partly drawn)	inactive	–
COc1ccc(-c2ccn(CC[C@](C)(C(=O)NO)S(C)(=O)=O)c(=O)c2)c(F)c1	inactive	–
CC(O)CCc1ccc(O[C@@H]2O[C@H](CO)[C@@H](O)[C@H](O)[C@H]2O)cc1 (stereo partly drawn)	–	2.69% (inactive)
O=C(O)Cc1cn([C@@H]2O[C@H](CO)[C@@H](O)[C@H](O)[C@H]2O[C@@H]2O[C@H](CO)[C@@H](O)[C@H](O)[C@H]2O)c2ccccc12	–	4.7% (inactive)
C/C(=C\C(=O)C[C@@]12C(=O)O[C@]3(C)CC[C@H]1C[C@H]23)C(N)=O	inactive	–
C[C@@H]1C[C@@H](O)[C@@]2(CO)C(CO)=CCC[C@@H]2[C@@]12C[C@@H](c1ccoc1)OC2=O	–	4% (inactive)

System: NIH3T3
Experiment: as above
Settings: Five cell lines viability, CellTiter-Glo ATP luminescence, 48-72 h; max response: hits give low values
Method in brief: as §1

SMILES	outcome	max response
C=C1CCC2C(C)(C(=O)O)CCCC2(C)C1CC/C(C)=C\CO (stereo not drawn)	inactive	–
CN[C@H](CNC(=O)N1CCC[C@@H]([C@@H](OCCNC(=O)OC)c2cccc(Cl)c2)C1)C[C@H]1CCCOC1	inactive	–
COc1cc(C2Oc3c(OC)cc(/C=C/C(=O)OC4CC(O)(C(=O)O)CC(O)C4O)cc3C2CO)ccc1O (stereo not drawn)	inactive	–
CC[C@@H](C)[C@H](N)C(=O)N1Cc2ccccc2C1	–	0.412% (inactive)
CC(=O)OC1CC(C(C)(C)O)OC2CCC3(C)OC4=C(C(=O)C=C5C(C)C(OC(C)=O)C6(C)C(C)OC546)C(O)C3C12C (stereo not drawn)	–	1.94% (inactive)
C[C@@H]1O[C@@H](O[C@H]2[C@H](O)[C@@H](O)[C@H](OC[C@H]3O[C@@H](OC(=O)[C@]45CCC(C)(C)C[C@H]4C4=CCC6[C@@]7(C)C[C@@H](O)[C@H](O)[C@@](C)(CO)C7[C@H](O)C[C@@]6(C)[C@]4(C)CC5)[C@H](O)[C@@H](O)[C@@H]3O)O[C@@H]2CO)[C@H](O)[C@H](O)[C@H]1O (stereo partly drawn)	–	-2.14% (inactive)
CC1=CC(=O)C2C(C)(C)CCC[C@]2(C)[C@H]1CC[C@H](C)CC(=O)O (stereo partly drawn)	inactive	–
C[C@H]1CC(=O)C2=C(C1)C(O)C(O)[C@@]1(O)[C@H]2C(=O)c2cccc(O)c2[C@@H]1O (stereo partly drawn)	–	3.59% (inactive)
CC(=O)OC(C)(C)/C=C/C(=O)[C@](C)(O)C1[C@H](O)C[C@@]2(C)[C@@H]3CC=C4[C@@H](C[C@H](O[C@@H]5O[C@H](CO)[C@@H](O)[C@H](O)[C@H]5O)C(=O)C4(C)C)[C@]3(C)C(=O)C[C@]12C (stereo partly drawn)	inactive	–
CC1CC(=O)[C@]2(O)C(C(=O)OCCc3ccc(O)c(O)c3)=CO[C@@H](O[C@@H]3O[C@H](CO)[C@@H](O)[C@H](O)[C@H]3O)[C@H]12 (stereo partly drawn)	–	0.72% (inactive)
COc1cc(/C=C/C(=O)OC[C@H]2O[C@@H](OC3OC=C(C(=O)O)C4C(O)CC(C)(O)C34)[C@H](O)[C@@H](O)[C@@H]2O)cc(OC)c1O (stereo partly drawn)	–	4.03% (inactive)
CC(=O)OC[C@]12[C@@H](OC(=O)c3ccoc3)C[C@@H]3[C@@H](OC(C)=O)[C@]1(OC3(C)C)[C@@](C)(O)C[C@H](OC(=O)c1ccoc1)[C@@H]2OC(=O)c1ccoc1	inactive	–
CC(=O)O[C@H]1C[C@@H](O)C(C)(C)C2C[C@@H](OC(C)=O)[C@]3(C)C(CC[C@@]4(C)[C@H](c5ccoc5)OC(=O)[C@H]5O[C@]543)[C@]21C (stereo partly drawn)	–	1.84% (inactive)
CC(=O)OC12CC(C)C(O)C1/C=C(/COC1OC(CO)C(O)C(O)C1O)CCC1C(/C=C(\C)C2=O)C1(C)C (stereo not drawn)	inactive	–
C=C(CCO[C@@H]1O[C@H](CO)[C@@H](O)[C@H](O)[C@H]1O)C(=O)O	–	-0.513% (inactive)
Cc1cc(C(=O)N2Cc3cnn(C)c3Nc3ccccc32)ccc1CNC(=O)N1CCN(Cc2cc(O)cc(O)c2)CC1	–	-0.633% (inactive)
O=C(O)C1(c2ccc(-c3ccc(Cl)c(Cl)c3)c(F)c2)CC1	inactive	–
C[C@@H]1O[C@@H](O[C@H]2[C@H](OC(=O)[C@]34CCC(C)(C)C[C@H]3C3=CCC5[C@@]6(C)C[C@@H](O)[C@@H](O)[C@@](C)(CO)C6[C@H](O)C[C@@]5(C)[C@]3(C)CC4)OC[C@H](O)[C@@H]2O)[C@H](O)[C@H](O)[C@H]1O[C@@H]1OC[C@@H](O)[C@H](O[C@H]2O[C@H](C)[C@@H](O)[C@H](O)[C@@H]2O)[C@H]1O (stereo partly drawn)	inactive	–
COc1cc(C(=O)OC[C@@]2(O)CO[C@@H](O[C@H]3[C@H](Oc4ccc(O)cc4)O[C@H](CO)[C@@H](O)[C@@H]3O)[C@@H]2O)cc(OC)c1O	–	-1.11% (inactive)
COc1cc(C2Oc3c(OC)cc(CCCO)cc3C2CO)ccc1O (stereo not drawn)	–	-0.27% (inactive)

SMILES	outcome	max response
CC1(C)C[C@H]2C=C(C=O)[C@]3(C(=O)O)C[C@]3(C)[C@H]2C1	–	0.712% (inactive)
CC(C)=CCC[C@](C)(O[C@@H]1O[C@H](CO[C@@H]2OC[C@H](O)[C@H](O)[C@H]2O)[C@@H](O)[C@H](O)[C@H]1O)[C@H]1CC[C@]2(C)[C@@H]1[C@H](O)C[C@@H]1[C@@]3(C)CC[C@H](O[C@@H]4O[C@H](CO)[C@@H](O)[C@H](O)[C@H]4O[C@@H]4O[C@H](CO)[C@@H](O)[C@H](O)[C@H]4O)C(C)(C)[C@@H]3CC[C@]12C	inactive	–
O=C(O)CC(CCc1ccccc1)OC1OC(CO)C(O)C(O)C1O (stereo not drawn)	inactive	–
CC(C)(Oc1ccc(-c2nc3cc(Cl)ccc3s2)cc1)C(=O)O	inactive	–
COc1c2c(c(C)c3c1C(=O)OC3)OC1(C)CC(O)C34OC(O)(CCC3(C)C1C2)OC4(C)C (stereo not drawn)	–	2.29% (inactive)
C=C1C2(C)CC3C4(C)OC(C5OC56C4=CC(=O)OC6(C)C)C3(C)C13C(=O)OC(C)C3(O)C2=O (stereo not drawn)	–	2.35% (inactive)
CC(=O)OC/C(=C/C(=O)O)CC[C@@H]1C(CO)=CC[C@@H]2C(C)(C)CCC[C@@]12C	–	-1.93% (inactive)
COc1cc(/C=C/c2ccccc2)c(C(=O)O)c(O)c1CC=C(C)C	–	3.69% (inactive)
COc1cc2c(cc1O)C(c1ccc(O)cc1)C(C)C(C)C2 (stereo not drawn)	–	-6.55% (inactive)
COc1c(O[C@@H]2O[C@H](CO)[C@@H](O)[C@H](O)[C@H]2O)c(CCC(=O)O)cc2ccoc12	–	0.4% (inactive)
C=C1[C@H](OC(C)=O)[C@H]2[C@@H](OC(=O)c3ccccc3)[C@@H](C)C[C@]2(O)[C@@H](OC(C)=O)[C@H](C)/C=C/C(C)(C)C(=O)[C@H](OC(C)=O)[C@H]1OC(C)=O	–	3.53% (inactive)
CC1(C)CCC[C@@]2(C)[C@H]1[C@H](O)C=C(CO)[C@]2(O)CO	–	-5.75% (inactive)
NC(=O)[C@@H]1CC[C@H](c2ccc(OCc3ccccc3F)cc2)N1	inactive	–
CC1=C(CC/C(C)=C/C(=O)O)[C@@]2(C)CCCC(C)(C)C2CC1=O (stereo partly drawn)	inactive	–
COc1ccc(-c2ccn(CC[C@](C)(C(=O)NO)S(C)(=O)=O)c(=O)c2)c(F)c1	–	3.1% (inactive)
CC(O)CCc1ccc(O[C@@H]2O[C@H](CO)[C@@H](O)[C@H](O)[C@H]2O)cc1 (stereo partly drawn)	–	-0.367% (inactive)
O=C(O)Cc1cn([C@@H]2O[C@H](CO)[C@@H](O)[C@H](O)[C@H]2O[C@@H]2O[C@H](CO)[C@@H](O)[C@H](O)[C@H]2O)c2ccccc12	inactive	–
C/C(=C\C(=O)C[C@@]12C(=O)O[C@]3(C)CC[C@H]1C[C@H]23)C(N)=O	inactive	–
C[C@@H]1C[C@@H](O)[C@@]2(CO)C(CO)=CCC[C@@H]2[C@@]12C[C@@H](c1ccoc1)OC2=O	inactive	–
